Hit rate of the full screen: of about 38,000 compounds, about 1,200 (3.2%) showed an effect of 50% or more. The median lay at about -58%. The list comes from a sample in which strong results are over-represented; it also holds similar structures and randomly drawn compounds.
What follows are molecules tested on Plasmodium falciparum (assay: Calibr Malaria Delayed Death Assay SOP). Details: concentration 4.99e-06 (unit not given; other assays of the set use mol/L).
Assay type: functional, organism-based
Design: scale not given: in the data most compounds retested in dose-response had high values
With `COc1ccc(CCNCc2ccco2)cc1OC` the “Percent Effect” value was 3.158%. In the case of `Cc1n[nH]cc1CNCC(O)c1ccc(F)c(F)c1.Cl` (configuration not stated), the “Percent Effect” value is reported as -33.27%. `CN(C)CCN1CC2(CCCN(c3ncc(Cl)cc3F)C2)CCC1=O` (configuration not stated) was tested, and the “Percent Effect” value was 82.66%. `Cc1nnc(C2CCN(C(=O)c3ccsc3)CC2)s1` was tested, and the “Percent Effect” value was -17.33%. For `COc1cc(C)ccc1OCCC(=O)N1CCC(N2CC=CC2)C1` (configuration not stated), the “Percent Effect” value was -87.08%. With `Cc1ncc(CN2CCCC2)c2cc(C(=O)c3ccc(Br)cc3)oc12.Cl` the “Percent Effect” value was 66.17%. With `CC(C)(C)c1nc(CN2CCOC(Cn3cncn3)C2)cs1` (configuration not stated) the “Percent Effect” value was -89.29%. For `CSCC(=O)N(Cc1ccccn1)Cc1ccccc1C`, the “Percent Effect” value was -232.7%. With `Cc1nc(N(C)C)nc2c1COCC21CCN(C(=O)C2CC2)C1` (configuration not stated) the “Percent Effect” value was -124.4%. In the case of `O=C(Nc1ccc(=O)n(Cc2ccccc2Cl)c1)C1CC1`, the “Percent Effect” value is reported as -14.36%. With `CS(=O)(=O)NC[C@H]1Cn2c(-c3ccc(F)cc3)cnc2CO1` the “Percent Effect” value was -35.88%. For `CC1(C)CCN1C(=O)c1cc(F)cc2[nH]cnc12`, the “Percent Effect” value was -143.1%. For `CCc1ccsc1C(=O)NC(C#N)CC(C)C` (configuration not stated), the “Percent Effect” value was -81.49%. `O=C1N(Cc2cccc(F)c2F)CCCC1(O)CNC1CCCC1` (configuration not stated) was tested, and the “Percent Effect” value was 59.35%. In the case of `CCN(C(=O)CN1CCCC1c1ccc(OC)cc1)c1ccccc1` (configuration not stated), the “Percent Effect” value is reported as 17.94%. For `CCC(CNC(=O)COC)Oc1cccc(F)c1` (configuration not stated), the “Percent Effect” value was -58.01%. With `Cl.NC(C(=O)N1CCSc2ccccc2C1)c1ccccc1` (configuration not stated) the “Percent Effect” value was 59.31%. For `CCOc1cncc(N2CCN(c3ccccc3F)CC2)n1`, the “Percent Effect” value was -93.07%. In the case of `Cc1cc(C)nc(Nc2cccc(C3CCCN(CCO)C3)n2)n1` (configuration not stated), the “Percent Effect” value is reported as 10.75%. `COCCN1C(=O)[C@H]2CC[C@@H]1CN(S(=O)(=O)c1cccc(Cl)c1)C2` was tested, and the “Percent Effect” value was -81.8%. With `COC(=O)c1ccc(C(=O)N2CCC(c3nnc(C)s3)CC2)cc1` the “Percent Effect” value was -39.58%. For `Cc1cccc(CNC2CCCc3c2cnn3C)c1.Cl` (configuration not stated), the “Percent Effect” value was -40.76%. With `CNC(=O)C1CCN(S(C)(=O)=O)CC1` the “Percent Effect” value was -158.4%. With `O=c1ccc2c(n1CC1CC1)CCN(c1ncccn1)CC2` the “Percent Effect” value was 5.282%. In the case of `CCc1ccc2nc(NCC(O)CO)cc(C)c2c1` (configuration not stated), the “Percent Effect” value is reported as -100%. `O=S(=O)(Nc1ccc2c(c1)OCCO2)N1CCCCC1` was tested, and the “Percent Effect” value was -170%. `COc1ccc(CNc2c(C)cnc3c2c(=O)n(C)c(=O)n3C)cc1` was tested, and the “Percent Effect” value was -41.96%. `CC(C#N)CSc1ccccc1NCC(=O)Nc1ccccc1` (configuration not stated) was tested, and the “Percent Effect” value was -74.13%. With `CC(O)CN1CCN(C(=O)CCOC(C)C)CC1` (configuration not stated) the “Percent Effect” value was -34.58%. `CCc1ccsc1C(=O)N1CCCN(Cc2cnn(CC)c2)CC1` was tested, and the “Percent Effect” value was -131.2%. With `O=C(NCC1CC1)c1cc2c(s1)CCN2c1ncccn1` the “Percent Effect” value was -131.9%. `O=C(O)c1ccc(CNC(=O)C2CCN(Cc3ccco3)CC2)s1` was tested, and the “Percent Effect” value was -25.63%. With `FC1(F)CCN(Cc2cccnc2)CC12CCN(c1cnccn1)C2.O=C(O)C(F)(F)F.O=C(O)C(F)(F)F.O=C(O)C(F)(F)F` (configuration not stated) the “Percent Effect” value was -45.54%. For `CCc1ccc2nc(C)cc(C(=O)N[C@@H]3CCCNC3)c2c1`, the “Percent Effect” value was 64.11%. With `CN(CC(=O)Nc1cccc(F)c1)Cc1nc(N)nc(N(C)C)n1` the “Percent Effect” value was -117.7%. For `CC(Nc1nc(-c2ccccc2)nc2c1CCNCC2)c1cccnc1` (configuration not stated), the “Percent Effect” value was 90.56%. For `O=C(NCc1cc(=O)n2c(n1)CN(CC1CC1)CCC2)c1ccsc1.O=C(O)C(F)(F)F`, the “Percent Effect” value was -77.99%. In the case of `CC(C)(C)c1cnc(CN(Cc2cccnc2)CC2CCCO2)o1` (configuration not stated), the “Percent Effect” value is reported as 21.12%. With `CC(C)NC(=O)C1CN(C(=O)Cc2ccccc2)CC12CCOCC2` (configuration not stated) the “Percent Effect” value was -95.53%. `Cc1cccc(-n2c(C)cc(=O)[nH]c2=O)c1C` was tested, and the “Percent Effect” value was -21.52%. In the case of `CC(C)c1cc(NC(=O)CN2CCCC2Cn2cncn2)on1` (configuration not stated), the “Percent Effect” value is reported as -56.31%. For `Cc1c(C)n(CC(O)CN2CCN(CCO)CC2)c2c(Cl)cccc12.Cl` (configuration not stated), the “Percent Effect” value was 88.07%. With `Cc1cc2nc(C(C)C)cc(N3CCN(S(N)(=O)=O)CC3)n2n1` the “Percent Effect” value was -79.73%. With `CCOC(=O)C1(Cc2ccccc2)CCCN(Cc2nccn2CC)C1` (configuration not stated) the “Percent Effect” value was 71.35%. In the case of `Cc1cc(CN(C)C2CCCN(c3cccnn3)C2)no1` (configuration not stated), the “Percent Effect” value is reported as -12.48%. `c1ccc(CN2CCC(NCCSc3cnn[nH]3)CC2)cc1` was tested, and the “Percent Effect” value was -21.85%. For `COCCCOc1ccc(C(=O)N(C)Cc2cccc(O)c2)cn1`, the “Percent Effect” value was -93.61%. In the case of `Cc1c(CN2CC[C@@H](N3CCC(O)CC3)[C@H](O)C2)[nH]c2ccc(F)cc12`, the “Percent Effect” value is reported as -24.81%. `CC(C)c1nn(C)c(N(C)C)c1CNC1CCOc2ccccc21` (configuration not stated) was tested, and the “Percent Effect” value was -13.52%. `CC(C)Oc1cc(N2C[C@H](C3CC3)[C@@H](N)C2)nc(N)n1` was tested, and the “Percent Effect” value was -219.2%. In the case of `Clc1cccc(N2CCC(NCc3cc[nH]n3)C2)c1` (configuration not stated), the “Percent Effect” value is reported as -43.41%. For `CCCn1ccnc1CN1CCc2[nH]cnc2C1Cc1ccccc1` (configuration not stated), the “Percent Effect” value was 64.79%. `CC(=O)N1CCc2[nH]c(=O)ccc2C1` was tested, and the “Percent Effect” value was -39.7%. For `O=C(CCC1CCCO1)NCCCC(=O)Nc1ccc(Cl)cc1` (configuration not stated), the “Percent Effect” value was -199.2%. In the case of `CC(C)n1cnnc1CN(C)C(=O)C1CCCN(C2CCN(C)CC2)C1` (configuration not stated), the “Percent Effect” value is reported as -93.39%. With `CCN(C)C[C@@H]1CN(Cc2cccc(O)c2)C[C@@H]1CO` the “Percent Effect” value was -20.19%. With `CS(=O)(=O)CCCNc1cccc(COC2CCCCC2)c1` the “Percent Effect” value was -119.3%. In the case of `OCCN1CCN(CC(O)c2ccc(OC(F)(F)F)cc2)CC1` (configuration not stated), the “Percent Effect” value is reported as -7.34%. With `O=C(c1c[nH]c2ncccc12)N(Cc1ccco1)C1CCCC1` the “Percent Effect” value was 86.68%. In the case of `Cc1nn(CC(=O)N2CCC3(CN(C)C(=O)O3)C2)c(=O)c2ccccc12` (configuration not stated), the “Percent Effect” value is reported as -0.9093%. With `CN(C)C(=O)CN1CCOCC2(CCN(c3ncc(F)cn3)CC2)C1.O=C(O)C(F)(F)F` the “Percent Effect” value was -87.82%. `COc1cccc(CN2CCCC2c2cccc(F)c2)c1OC` (configuration not stated) was tested, and the “Percent Effect” value was 53.66%.

Reference: ChEMBL document CHEMBL3988442, “University of Dundee, Small-Polar-MMV Screening Library” (2021)
